The test has as its system Plasmodium falciparum NF54 stage V gametocytes. The experiment in a line: viability index relative to DMSO control (fraction); higher = less gametocyte killing. The following applies: 2.5 µM, incubation time: 72 h. The method in brief:
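P. falciparum NF54 stage V gametocytes in serum-free screening medium (0.75% gametocytemia, 1.25% hematocrit, 10 µl) were incubated with compound at 2.5 µM in 1,536-well plates for 72 hr at 37°C under low oxygen. Then 3 µl of 2.5 µM MitoTracker Red CMXRos plus 0.13% saponin was added for one to two hours. One field per well was imaged, 20–70 µm2 red particles were counted, and the viability index was the count divided by the plate mean of DMSO wells.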

Where [1] appears, read: library set: Broad Institute DOS.

Structures are written as SMILES. ± gives the uncertainty stated by the source. The full ranking holds about 9,900 compounds; the median of “viability index relative to DMSO control” is about 1, and the lowest 2% start at about 0.85. This is one part of a sample in which the lowest values are shown more often than they occur.

Under setting [1], `C[C@H](CO)N1C[C@H](C)[C@@H](CN(C)C(=O)Nc2ccccc2F)Oc2cc(Br)ccc2S1(=O)=O` yielded a viability index of 1.01 ± 0.02. The same measure, in the same setting: to `O=C(C1CCC1)N1CC(=O)N2[C@H](C1)[C@H](c1ccc(Br)cc1)[C@@H]2CO` belongs 1.02 ± 0.0049; to `N#Cc1ccc(-c2ccc([C@H]3[C@@H]4CN(C(=O)c5cccnc5)C[C@H]3N4)cc2)cc1`, 1.15 ± 0.046. On the same count and under the same terms, to `O=C(Nc1ccccc1F)N1CCCCN2[C@@H](CO)[C@@H](c3ccc(/C=C/c4ccccc4)cc3)[C@@H]2C1` belongs 0.8892 ± 0.0057; to `COc1ccc2c3c([C@@H](CO)N(C[C@]33CN(C3)C(=O)Cc3ccncc3)C(=O)Nc3ccc(F)cc3)n(C)c2c1`, 0.974 ± 0.085. Same read-out and setting: to `COc1ccc2c3c([nH]c2c1)[C@H](CO)N(C[C@]31CCN(CC1)C(=O)Cc1cccnc1)S(=O)(=O)c1ccc(C)cc1` belongs 0.75 ± 0.079; to `C/C=C/c1ccc([C@H]2[C@@H](CO)N(S(C)(=O)=O)[C@@H]2CN(C(C)=O)C(C)C)cc1`, 0.957 ± 0.06.

Regarding `CCCNC(=O)N1[C@H](CO)[C@H](c2ccc(C#Cc3cccc(F)c3)cc2)[C@@H]1C#N`, under setting [1], the viability index was determined as 1.09 ± 0.027.

Compound `N#C[C@H]1[C@H](c2ccccc2C2=CCCCC2)[C@H](CO)N1S(=O)(=O)c1ccccc1` had a viability index under setting [1] of 1.14 ± 0.019. For `COc1ccc(NC(=O)N(C)C[C@H]2Oc3c(NC(=O)CCCCCC(=O)Nc4ccccc4N)cccc3C(=O)N([C@@H](C)CO)C[C@@H]2C)cc1`, the viability index under setting [1] worked out at 0.991 ± 0.081. On the same count and under the same terms, to `COc1ccc(S(=O)(=O)Nc2ccc3c(c2)C(=O)N([C@@H](C)CO)C[C@H](C)[C@@H](CN(C)Cc2ccc(C(F)(F)F)cc2)OCCCC[C@@H](C)O3)cc1` belongs 0.829 ± 0.0097; to `COc1cccc(S(=O)(=O)N2CCCCN3[C@H](CO)[C@@H](c4ccc(C#CCC(C)C)cc4)[C@@H]3C2)c1`, 0.941 ± 0.042; to `O=C(C1CCOCC1)N1CC(=O)N2[C@H](CO)[C@H](c3ccc(/C=C/c4ccccc4)cc3)[C@@H]2C1`, 0.99 ± 0.011.

The compound `COc1ccc2c3c([nH]c2c1)[C@@H](CO)N(C[C@]31CCN(CC1)S(C)(=O)=O)C(=O)NC1CCCC1` yielded a viability index under setting [1] of 1.01 ± 0.02.

On to `CCCN(C)C[C@@H]1Oc2cc(/C=C/c3ccccc3)ccc2S(=O)(=O)N([C@@H](C)CO)C[C@H]1C`, for which the viability index under setting [1] was 1.102 ± 0.0059. Same read-out and setting: to `CCC(=O)Nc1ccc2c(c1)C(=O)N(C)C[C@@H](OC)[C@H](C)CN(C(=O)Cc1cccnc1)[C@@H](C)CO2` belongs 1.13 ± 0.043; to `CC(C)C#Cc1ccc([C@@H]2[C@@H](CO)N3C(=O)CN(C(=O)Cc4ccccc4)C[C@H]23)cc1`, 1.04 ± 0.039.

In turn, `O=C(c1ccccc1)N1CC(=O)N2[C@H](C1)[C@@H](c1ccc(-c3ccccc3)cc1)[C@@H]2CO` displayed a viability index under setting [1] of 0.829 ± 0.051.

`COc1ccc(S(=O)(=O)N(C)C[C@H]2OCCCC[C@@H](C)Oc3ccc(NC(=O)Cc4ccccc4)cc3C(=O)N([C@@H](C)CO)C[C@@H]2C)cc1` yielded a viability index under setting [1] of 1.07 ± 0.17. The same measure, in the same setting: to `C[C@@H]1CN([C@H](C)CO)C(=O)c2ccccc2-c2ccccc2CO[C@H]1CN(C)C(=O)Nc1cccc(Cl)c1Cl` belongs 0.863 ± 0.045.

`CO[C@@H]1CN(C)C(=O)c2cc(NC(=O)Nc3cccc(Cl)c3)ccc2OC[C@@H](C)N(C(=O)Nc2c(C)noc2C)C[C@H]1C` came in with a viability index under setting [1] of 1.052 ± 0.0092. Turning to `CCS(=O)(=O)N1CC[C@@]2(CC1)CN([C@@H](CO)c1c2c2ccc(OC)cc2n1C)C(=O)c1cccc(F)c1`, under setting [1], the viability index came out at 1.02 ± 0.079. As to `C/C=C/c1ccc([C@H]2[C@@H](CO)N(C(=O)C3CC3)[C@H]2CNC(=O)NC(C)C)cc1`, the viability index under setting [1] came out at 0.989 ± 0.018. Same read-out and setting: the same measure for `COc1ccc(S(=O)(=O)Nc2ccc3c(c2)C(=O)N([C@@H](C)CO)C[C@@H](C)[C@@H](CN(C)Cc2ccc(C(F)(F)F)cc2)OCCCC[C@H](C)O3)cc1`: 0.994 ± 0.023; for `O=C(Nc1ccc2c(c1)[C@@H]1C[C@H](CC(=O)N3CCc4ccccc4C3)O[C@@H](CO)[C@@H]1O2)c1ccc2c(c1)OCO2`: 0.991 ± 0.038; for `CN1C(=O)c2cc(NC(=O)c3cnccn3)ccc2OC[C@@H]2O[C@H](CC(=O)N[C@@H]3CCN(Cc4ccccc4)C3)CC[C@H]21`: 1.05 ± 0.031.

`O=C(Cc1ccncc1)NCC[C@H]1CC[C@H](NS(=O)(=O)c2ccccc2Cl)[C@H](CO)O1` came in with a viability index under setting [1] of 1.09 ± 0.031. Still for that read-out and setting: to `CCCNC(=O)N1C[C@]2(CCN(CC2)C(=O)Nc2cccc(F)c2)c2c([C@H]1CO)n(C)c1cc(OC)ccc21` belongs 0.991 ± 0.079; to `CC(=O)NC[C@H]1[C@@H](c2ccc(C#Cc3ccccc3F)cc2)[C@@H](CO)N1C(C)=O`, 1.05 ± 0.002. Under setting [1], `COc1ccc2c3c([nH]c2c1)[C@H](CO)N(C[C@]31CCN(CC1)C(=O)Nc1ccccc1)S(C)(=O)=O` returned a viability index of 0.121 ± 0.0032. Same read-out and setting: the same measure for `O=C(Nc1ccc(F)cc1)N1CC(=O)N2[C@H](C1)[C@H](c1ccc(C#Cc3cccnc3)cc1)[C@@H]2CO`: 1.08 ± 0.07.

With `C[C@H](CO)N1C[C@H](C)[C@H](CN(C)S(=O)(=O)c2ccc(C(F)(F)F)cc2)OCc2ccccc2-c2c(n(C)c3ccccc23)C1=O`, the viability index (library set: Broad Institute Blood Stage) turned out to be 0.693 ± 0.051. Take `COCc1cn(CC[C@H]2CC[C@@H](NC(=O)Nc3c(C)noc3C)[C@H](CO)O2)nn1`: the viability index under setting [1] turned out to be 1.03 ± 0.051. On the same count and under the same terms, to `CC(C)NC(=O)N1Cc2cc(C(=O)NC3CCC3)nc(-c3cccc(-c4cncnc4)c3)c2[C@@H]1CCO` belongs 1.01 ± 0.018.

(Values after the supplement of paper PMC4723716.)
